mIDH1 inhibitor = blocks human mutant IDH1 R132H enzyme. IDH1-R132H enzyme, NADPH consumption, diaphorase/resazurin fluorescence. actives 0.093% (n = 390,000). Potency, µM (titrated, usually from 76.6 µM), inactives show at the highest dose activity change, negative = inhibition, actives largely listed as inhibitors. O75874; note: nearly all actives have a fitted effect of over 65% in size
Target sequence (O75874 whole entry R132H, stated change not applied): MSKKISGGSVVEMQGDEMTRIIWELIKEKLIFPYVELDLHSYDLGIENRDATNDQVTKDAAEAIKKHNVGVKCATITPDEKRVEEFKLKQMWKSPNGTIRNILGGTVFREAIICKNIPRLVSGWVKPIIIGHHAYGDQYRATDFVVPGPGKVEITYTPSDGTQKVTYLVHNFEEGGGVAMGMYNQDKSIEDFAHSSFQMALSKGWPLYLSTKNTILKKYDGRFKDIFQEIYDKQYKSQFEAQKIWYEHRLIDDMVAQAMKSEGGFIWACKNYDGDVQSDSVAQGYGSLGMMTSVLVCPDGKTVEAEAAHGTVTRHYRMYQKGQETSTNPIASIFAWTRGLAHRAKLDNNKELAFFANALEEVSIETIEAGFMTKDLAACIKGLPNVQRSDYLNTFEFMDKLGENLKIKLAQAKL
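IDH1-R132H (0.5 ug/mL dispensed) in pH 7.5 Tris buffer was preincubated 30 min with compound, then given a substrate mix of 0.016 mM NADPH and 2 mM alpha-KG for 80 min at room temperature; remaining NADPH was read by diaphorase/resazurin fluorescence.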
rTrxR1 inhibitor = inhibitors of rat thioredoxin reductase 1; O89049; recombinant rTrxR1, NADPH fluorescence consumption, selenite substrate; Potency, µM (highest dose often 114 µM), inactives show top-dose activity change, negative = inhibition, hits mostly inhibitors; actives 1% (n = 390,000); AID 588453; note: nearly all actives have a fitted effect of over 65% in size
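Rat TrxR1 (90 nM in the dispensed reagent) was pre-reduced with 400 uM NADPH for 5 min at room temperature, then incubated with compound for 15 min. After 400 uM selenite was added, NADPH fluorescence (Ex 340/Em 450 nm) was followed for 8 min.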
PLK1 PBD inh = PLK1 (human) polo-box domain binding inhibition | P53350 | Plk1 PBD binding of FITC phosphopeptide, fluorescence polarization | Potency, µM, without a hit: max response, negative = inhibition, actives largely listed as inhibitors | actives 2.8% (n = 360,000) | AID 720504; note: series mostly up to about 57 µM; nearly all actives have a fitted effect of over 65% in size
Sfp inh = inhibitors of Bacillus subtilis Sfp phosphopantetheinyl transferase; actives 3.5% (n = 310,000); Biochemical Sfp PPTase activity, qHTS; Q9F4F7; Potency, µM, for the others: largest response in the series, negative = inhibition, hits mostly inhibitors;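 note: the enzyme is Sfp with the accession as filed and its product quenches rhodamine fluorescence; 0% = enzyme reaction without inhibitor and -100% = no enzyme wells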
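Fluorescence-quenching assay with 15 nM Sfp, 5 uM rhodamine-CoA and 12.5 uM BHQ-2-labelled ybbR peptide in pH 7.6 Hepes/MgCl2 buffer. Enzyme was pre-incubated with compound for 15 min at room temperature. Rate was taken from the 30-min fluorescence change (525/598 nm).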
VDR inhibitor = inhibitors of human vitamin D receptor; P11473; VDR-SRC2-3 peptide fluorescence polarization, 2 h; Potency, µM, for inactives: max response, negative = inhibition, hits mostly inhibitors; actives 0.93% (n = 400,000); AID 504847
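FP read-out; VDR + SRC2-3 coactivator peptide; 23 nl compound by pintool; 2 h RT incubation; reagents held at 4 deg C, protected from light.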
TrxR1 substrate = rat thioredoxin reductase 1 substrate activity; purified TrxR1 substrate turnover, NADPH consumption readout; Potency, µM (series often up to 114 µM), for the others: at the highest dose activity change, negative = substrate turnover; actives 0.01% (n = 390,000); AID 588456; note: nearly all actives have a fitted effect of over 50% in size
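Rat TrxR1, dispensed at 90 nM, was prereduced with 400 uM NADPH (final) for 5 min at ~22 deg C, then incubated with compound 15 min before 400 uM selenite. A first-read NADPH fluorescence drop versus no-compound background flagged substrates.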
An asterisk follows results filed as active; i = inactive; u = inconclusive; x = not tested or not shown; [ ] = dose if it differs, or a comment. Shown are actives, neighbours in structure and some others; about 5.2% of the full set was active somewhere. Calls come from the whole dose curve; as a rule, active = well fitted curve in the direction sought with a large enough effect; inconclusive = small, poorly fitted or top-dose-only effect, or another doubt; inactive = no such curve, though single readings can be large; an effect the other way counts as inactive or inconclusive. Unless noted, % is set by controls: 0 for no effect and ±100 for the full control effect; potency is the fitted concentration of half-maximal effect.

SMILES	mIDH1 inhibitor	rTrxR1 inhibitor	PLK1 PBD inh	Sfp inh	VDR inhibitor	TrxR1 substrate
COc1ccc(CN2CCN(Cc3ccco3)CC2)c(OC)c1	1.6%	11.1%[57.1 µM]	4.8%	56.2µM*	-15.5%	-11.2%[57.1 µM]
CCCCc1nc2c(c3c1C[C@H](C)OC3)CN(C(=O)C1CC1)CC2	x	x	x	7.1%	x	x
CCCCN(CC)CCNC(=O)c1cc2c(=O)oc3ccc(C)cc3c2s1	-5.3%	8.3%	x	x	-7.6%	22.9%
O=C(Cn1cc(COc2ccccc2C(F)(F)F)nn1)c1ccc(O)cc1	-10.6%	-10.5%	21.2µM*	x	u	-2.8%
Cc1oc2cc3oc(=O)c(CCC(=O)N(C)CC(=O)O)c(C)c3cc2c1C	3.8%	-1.9%[57.1 µM]	-5.0%	5.4%	-2.2%	13.0%
Cc1cccc(C)c1NC(=O)CCS(=O)(=O)c1cccc2nonc12	-1.5%	-23.3%	-4.2%	11.1%	-4.6%	0.6%
CCCCCCCCOC(=O)c1c(CSC(=N)N)n(C)c2cc(Br)c(OC(C)=O)cc12	u	13.5%	-0.2%	39.8µM*	-5.8%	-2.8%
O=C(NCc1ccccn1)c1cc2n(n1)C(C(F)(F)F)CC(c1ccco1)N2 (configuration not stated)	7.8%	-49.5%	-3.8%	12.6µM*	10.9%	2.6%
Cc1ccccc1NC(=O)CN1C(=O)S/C(=C\c2cccn2-c2cccc(C(=O)O)c2)C1=O	5.0%	18.6%[57.1 µM]	u	-19.8%	13.7%	-2.5%
CCC1CCCCN1S(=O)(=O)c1ccc(C(=O)N(CCCN(C)C)c2nc3cc4c(cc3s2)OCO4)cc1 (configuration not stated)	-11.7%	10.0%	-7.4%	-12.3%	-1.1%	-7.4%
O=C(Sc1nnnn1C1CCCCC1)c1cccs1	x	x	x	35.5µM*	x	x
Cc1ccc(-c2nc3cnccn3c2Nc2ccc3c(c2)OCCO3)o1	-7.1%	u	-5.7%	35.5µM*	-0.7%	-2.9%[57.1 µM]
O=C(O[C@H]1CN2CCC1CC2)N1CCc2ccccc2[C@@H]1c1ccccc1	x	x	x	3.2%	1.2%	x
CC/C=C\C/C=C\C/C=C\CCCCCCCCCC(=O)O	x	x	x	10.4%	-21.3%	x
COc1ccc(Br)cc1/C=C/C(=O)NC(=S)Nc1ccc(Cl)c(C(=O)O)c1	1.7%	u	-17.5%	-22.5%	u	-0.7%
COc1ccc(NC(=O)c2cc(C3CCCCN3C(=O)CCc3ccccc3)on2)c(C)c1 (configuration not stated)	x	x	4.8%	x	x	x
COc1ccc(C2C(C(=O)NCCN3CCOCC3)c3ccccc3C(=O)N2C)cc1OC (configuration not stated)	12.0%	6.5%	3.9%	21.9%	4.7%	-2.4%
COc1c(Cl)cc(C(=O)NN)cc1Cl	1.9%	22.8%[57.1 µM]	-21.1%	50.1µM*	5.6%	7.7%[57.1 µM]
COc1ccc(CNc2cc(-c3ccccc3OC)ncn2)c(OC)c1	x	x	x	89.1µM*	u	x
Cc1cccc(-c2nsc(SCC(=O)Nc3cc(C)on3)n2)c1	0.4%	-4.7%	u	1.7%	10.4%	-1.9%
O=C(N/N=C/c1ccncc1)NC12CC3CC(CC(C3)C1)C2	7.1%	20.6%	-1.6%	-4.1%	1.9%	-0.5%
CCCCCCCCCC[n+]1ccc(/C=C/c2c(C)[nH]c3ccccc23)c2ccccc21	x	u	x	x	x	-10.7%
N#Cc1c(NC(=O)C2CC(c3ccccc3Cl)=NO2)sc2c1CCC2 (configuration not stated)	6.8%	8.2%	u	12.3%	12.2%	-4.9%[57.1 µM]
O=C(O)/C(=C\c1ccc(-c2ccc(F)cc2)o1)c1ccccc1	1.2%	u	u	8.91µM*	-3.2%	-2.1%[57.1 µM]
CCC(CC)c1nnc(NC(=O)C2CC(=O)N(C3CCCC3)C2)s1 (configuration not stated)	1.9%	13.1%	u	50.1µM*	-21.8%	-2.2%
SMILES	mIDH1 inhibitor	rTrxR1 inhibitor	PLK1 PBD inh	Sfp inh	VDR inhibitor	TrxR1 substrate
Cc1onc(-c2ccccc2Cl)c1C(=O)Nc1ccccc1C(N)=O	13.0%	2.5%	-2.1%	11.1%	0.2%	-4.4%
N#CC1=C(N)Oc2n[nH]c(-c3cccs3)c2C1c1cccs1 (configuration not stated)	12.2%	-30.9%	23.8µM*	-10.4%	7.0%	2.6%
CC(C)CNC(=O)C(=O)NN=C1CCCCCC1	5.1%	-11.1%	1.5%	10.0%	8.2%	-2.3%
Cc1ccc(CNC(=O)/C=C/c2ccc(Br)o2)cc1	2.4%	u	-21.2%	28.2µM*	-4.5%	10.1%
Cc1ccc(C(=O)/C=C/c2ccc(-c3ccc(C)cc3)o2)cc1	0.2%	17.8µM*	-23.8%	8.91µM*	-13.0%	-8.6%
COc1cc(OC)c(OC)cc1CN1CCc2nc(N3CCN(c4ccccc4F)CC3)ncc2C1	28.2%	13.9%[57.1 µM]	x	x	-3.8%	-0.8%[57.1 µM]
CCN1C(=O)c2cccc3c(Cl)ccc(c23)C1=O	0.2%	8.5%[57.1 µM]	-11.1%	22.3%	-9.4%	12.1%[57.1 µM]
O=C(Cn1cc(COc2ccc(Br)cc2[N+](=O)[O-])nn1)c1ccc(O)cc1	-9.7%	-14.3%	26.7µM*	x	-29.0%	-3.7%
CCOC(=O)C1=C(C)NC(=S)NC1c1ccco1 (configuration not stated)	-9.6%	50.1µM*	u	70.8µM*	u	-4.6%
CCOC(=O)C1=C(COC(=O)/C=C/c2ccc(C)o2)NC(=O)NC1C (configuration not stated)	6.0%	50.1µM*	-27.0%	x	-2.0%	-10.7%
CC(C(=O)Nc1ccccc1C(=O)N1CCOCC1)N(c1ccc(Cl)cc1)S(C)(=O)=O (configuration not stated)	0.8%	25.4%[57.1 µM]	2.99µM*	7.2%	22.4µM*	4.7%[57.1 µM]
COc1ccc([C@]23Cc4cc(OC)c(OC)cc4C(O2)C2=C(CCCC2=O)O3)cc1	x	x	x	-29.9%	x	x
COC(=O)c1cc(C(=O)Nc2nnc(CC(C)(C)C)s2)cc([N+](=O)[O-])c1	-7.1%	7.2%	18.9µM*	u	-14.8%	-0.5%
FC(F)(F)c1cc(-c2ccco2)nc(NCc2ccccc2)n1	3.4%	u	-12.0%	20µM*	-12.5%	10.9%
Cc1cccc(NCCC(=O)c2ccc([N+](=O)[O-])cc2)c1C	1.4%	4.47µM*	u	-4.3%	u	0.3%
O=C(O)C1CCCCN1S(=O)(=O)c1ccccc1 (configuration not stated)	9.1%	-3.1%	-10.2%	7.4%	18.8%	-4.9%
O=[N+]([O-])c1cc([N+](=O)[O-])c2oc(-c3ccccc3)c(Br)c2c1O	-12.2%	-5.4%	8.44µM*	4.1%	-28.3%	-5.1%
Cc1ccc(OCC(=O)Nc2cc(C(=O)O)cc(C(=O)O)c2)cc1C	-9.1%	23.6%[57.1 µM]	2.99µM*	u	17.8µM*	2.2%
COc1ccc(CN2CCC(n3nccc3NC(=O)C3CC3)CC2)cc1O	0.5%	9.1%	-3.7%	20.1%	-10.8%	-0.7%
CC(C)(C)NC(=O)Cn1c(SCC(N)=O)nc2ccccc21	6.6%	-17.0%	15µM*	5.3%	u	-13.0%
Cc1ccc(-n2c(=O)c3ccc(C(=O)NCc4ccco4)cc3n(CC(=O)Nc3ccc(C)c(F)c3)c2=O)cc1	5.8%	15.0%	x	x	29.1%	5.3%
O=c1c2c3c(sc2n(CCN2CCOCC2)c(=O)n1Cc1ccco1)CCCCC3	-4.0%	-27.5%	-4.3%	44.7µM*	28.4%	-3.2%
CC1CCCCN1C(=O)CSc1nc(C2CC2)nc2c1cnn2-c1ccccc1 (configuration not stated)	-0.5%	16.3%	26.7µM*	20µM*	-10.5%	10.4%
COC(=O)C1=C(C)NC(=S)NC1c1ccc(-c2cccc(Cl)c2)o1 (configuration not stated)	1.3%	5.7%[57.1 µM]	-4.2%	7.08µM*	6.8%	-21.8%[57.1 µM]
Cc1ccc(NC(=O)C2CCCN(S(=O)(=O)c3ccc4c(c3)oc(=O)n4C)C2)cc1Cl (configuration not stated)	-7.6%	7.1%	x	x	-20.9%	-5.9%
CN1CCN(c2ncc3nc(CCc4ccccc4)c(=O)n(CCc4ccccc4)c3n2)CC1	x	x	x	-6.2%	3.1%	x

Compound activity deposited in PubChem BioAssay by National Center for Advancing Translational Sciences (NCATS).
